In PubChem BioAssay (NCATS):
Records with an inconclusive call do not appear. Entries that show only a call come without a potency. Active and inactive are the calls of the source. Calls follow the shape of the dose curve; as a rule, active = well fitted curve in the direction sought with a large enough effect; inconclusive = small, poorly fitted or top-dose-only effect, or another doubt; inactive = no such curve, though single readings can be large; an effect the other way counts as inactive or inconclusive.

What was measured:
[1] = biological target: Aldehyde dehydrogenase, mitochondrial (Homo sapiens) (UniProt P05091); experiment: qHTS for Inhibitors of the Aldehyde Dehydrogenase Family (ALDH2) Primary screen (AID 2061308); also: nearly all actives have a fitted effect of over 55% in size
[2] = biological target: Retinaldehyde dehydrogenase 3 (Homo sapiens) (UniProt P47895); experiment: qHTS for Inhibitors of the Aldehyde Dehydrogenase Family (ALDH1A3) Primary screen (AID 2061315)

Nc1ccc2c(=O)n3nc(Nc4ccc5c(c4)CCC5)sc3nc2c1
Potency [1]: inactive | Potency [2]: inactive

CCc1ccc2oc(=O)cc(CN3CCN(c4ccccc4F)CC3)c2c1
Potency [1]: inactive | Potency [2]: inactive

O=C(Nc1ccc(-c2nc3ccccc3[nH]2)cc1)c1ccc2cc[nH]c2c1
Potency [1]: inactive | Potency [2]: inactive

CCN(CC)CCCC(C)n1c(-c2ccccc2)nc2c(N3CCOCC3)nc(C)nc21 (configuration not stated)
Potency [1]: inactive | Potency [2]: inactive

O=S(=O)(c1ccc2c(c1)OCCO2)N1CCN(S(=O)(=O)c2ccccc2OC(F)(F)F)CC1
Potency [1]: inactive | Potency [2]: inactive

Cc1ccc(C(=O)[C@H]2CC[C@@H](C(=O)Nc3ccc(S(=O)(=O)Nc4nccs4)cc3)C2)cc1C
Potency [1]: inactive | Potency [2]: inactive

CC(=O)c1ccc(N2CCN(S(=O)(=O)c3ccc4[nH]c(=O)oc4c3)CC2)cc1
Potency [1]: inactive | Potency [2]: inactive

CCCn1c(C)nc2c(NC3CCN(Cc4ccccc4)C3)nc(C)nc21 (configuration not stated)
Potency [1]: inactive | Potency [2]: inactive

Cc1cnc(-c2ccccc2C(C)C)nc1NCC1CCN(c2cccnc2)CC1
Potency [1]: inactive | Potency [2]: inactive

Cc1ccc(Cn2ncc3c4sc(C)cc4n(C)c3c2=O)cc1
Potency [1]: inactive | Potency [2]: inactive

CCCn1c(-c2ccc(F)cc2)nc2c(NC3CCN(Cc4ccccc4)C3)nc(C)nc21 (configuration not stated)
Potency [1]: inactive | Potency [2]: inactive

Cc1ccc(=O)n(CC(=O)NCCc2ccccc2)n1
Potency [1]: inactive | Potency [2]: inactive

Cn1c(=O)c2c(nc(OC3CCN(C(=O)C4CC4)CC3)n2CCC(C)(C)C)n(C)c1=O
Potency [1]: inactive | Potency [2]: inactive

Cc1cc(N[S+](=O)([O-])c2ccc(NC(=O)Cc3ccc4c(c3)CCCC4)cc2)no1
Potency [1]: inactive | Potency [2]: inactive

O=C(Nc1ccc(-c2nc3ccccc3[nH]2)cc1)c1ccc2c(c1)OCCO2
Potency [1]: inactive | Potency [2]: inactive

N#Cc1ccc(C[C@H](C(=O)O)N2C(=O)c3ccc(C(=O)O)cc3C2=O)cc1
Potency [1]: inactive | Potency [2]: inactive

COc1ccc(S(=O)(=O)N2CCN(S(=O)(=O)c3ccc(OC)cc3)CC2)cc1
Potency [1]: inactive | Potency [2]: inactive

Cc1ccc(-c2cc(C(=O)Nc3ccc(-n4cncn4)cc3)c3ccccc3n2)cc1C
Potency [1]: inactive | Potency [2]: inactive

COc1cccc(NC(=S)N2CCN(c3cc(Cl)cc(Cl)c3)CC2)n1
Potency [1]: inactive | Potency [2]: inactive

Cc1ccc(OCCn2c(CCNC(=O)C3CCOCC3)nc3ccccc32)cc1
Potency [1]: inactive | Potency [2]: inactive

COc1cc2ncnc(Nc3cccc(O)c3)c2cc1OC
Potency [1]: inactive | Potency [2]: inactive
